Sampled rows, rich in hits. Any-hit rate of the full collection: about 11%.
AMA1-RON2 inh = AMA1-RON2 (P. falciparum) interaction inhibition. AlphaScreen AMA1-biotinylated RON2 peptide binding. actives 0.2% (n = 360,000). Potency, µM (series often up to 58.2 µM), for the others: top-dose activity change, negative = inhibition, most hits filed as inhibitors;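 also: 0% = vehicle wells and -100% = peptide control; nearly all actives have a fitted effect of over 45% in size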
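AMA1 (3D7) with his tag at 25 nM final met compounds first, then biotinylated RON2 peptide at 25 nM; detection used donor plus acceptor beads, 10 µg/mL apiece, read by AlphaScreen after 30 min at room temperature.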
Sm TGR block = blocks Schistosoma mansoni thioredoxin glutathione reductase; AID 485364; Q962Y6; actives 3% (n = 360,000); Potency, µM (highest dose often 114 µM), for the others: top-dose activity change, negative = inhibition, hits mostly inhibitors; purified TGR, DTNB reduction, TNB absorbance 405 nm; also: % is scaled to controls: 0 for no effect and ±100 for the full control effect; nearly all actives have a fitted effect of over 60% in size
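TGR 20 nM + NADPH 100 uM (dispensed conc.), cpd preinc 15 min RT; start with NADPH (500 uM addition) then DTNB (15 mM addition). Kinetic TNB absorbance, 405 nm filter. Four-parameter Hill fit across titration.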
NS1 function inh = blocks influenza NS1 protein function. Potency, µM (top dose mostly 46.1 µM), for the others: at the highest dose activity, positive = more growth. actives 0.4% (n = 270,000); calls by dose curve; also: actives are rising curves; nearly all actives have a fitted effect of over 50% in size
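Growth recovery, yeast-based: influenza A NS1 expressed in S. cerevisiae causes slow growth, and suppressors are detected by OD600. The parent strain without NS1 is used as positive control.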
Pf growth 96h = P. falciparum growth inhibition at 96 hours; P. falciparum luciferase reporter growth, 96 h; Potency, µM (top dose mostly 28.7 µM), for the others: top-dose activity change, negative = inhibition, most hits filed as inhibitors; actives 6.9% (n = 320,000); also: % is scaled to controls: 0 for no effect and ±100 for the full control effect
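P. falciparum expressing integrated firefly luciferase grown in erythrocytes (2% hematocrit, 0.05% parasitemia final) with compounds for 96 hours at 37 C, 5% CO2. Growth inhibition read as loss of luminescence after adding luciferase detection reagent.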
Pf growth 48h = inhibits P. falciparum growth in the first generation, 48 h | P. falciparum luciferase growth in erythrocytes, 48 h | Potency, µM (top dose mostly 28.7 µM), for inactives: at the top dose activity change, negative = inhibition, actives largely listed as inhibitors | actives 5.9% (n = 310,000) | AID 504832; also: % is scaled to controls: 0 for no effect and ±100 for the full control effect
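Growth was read as firefly luciferase luminescence after a 48 h, 37 C, 5% CO2 exposure of compounds to reporter-bearing P. falciparum cultures (0.1% parasitemia, 2% hematocrit final) in Albumax-supplemented RPMI 1640.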
The depositor's hits bear a star; ? = inconclusive; / = no result given; [ ] = remark or other dose. Unless noted, calls follow the shape of the dose curve; as a rule, active = well fitted curve in the direction sought with a large enough effect; inconclusive = small, poorly fitted or top-dose-only effect, or another doubt; inactive = no such curve, though single readings can be large; an effect the other way counts as inactive or inconclusive. Potency is read from the fitted curve at half-maximal effect.

SMILES	AMA1-RON2 inh	Sm TGR block	NS1 function inh	Pf growth 96h	Pf growth 48h
COc1ccc(OC)c(C2C(C(=O)c3ccccc3)=C(C)Nc3nc4ccccc4n32)c1 (centres undefined)	0%	-6%	-7%	?	?
CN(CCC#N)C(=O)COC(=O)c1c2c(nc3ccccc13)/C(=C/c1ccco1)CC2	-17%	10µM*	?	-34%	12%
Cc1ccc(C)c(Cn2c(SCC(=O)N(C)Cc3ccccc3)nc3ccccc32)c1	/	6%	/	/	/
Cc1nc(N2CCN(c3ccccc3O)CC2)c2c(-c3ccccc3)csc2n1	?	-8%	8%	?	13µM*
CCCCCCCCCCCC(CC1OC(=O)C1CCCCCC)OC(=O)C(CC(C)C)NC=O (centres undefined)	/	/	/	1.5µM*	1.1µM*
Clc1ccc(-c2nnc(-c3ccccc3)c(N3CCSCC3)n2)cc1	-5%	12%	-52%	?	-5%
O=C(NC1CCCC1)c1ccc(Cl)s1	-7%	0%	-11%	4%	?
CCC1=C(OC(=O)N(CC)CC)N2C(=O)OC(=NCC3CC3)[C@]2(Cc2ccccc2)[C@H]2C1=CC[C@H]1C(=O)N(CC)C(=O)[C@H]12	18%	6%	-5%	13µM*	7.4µM*
O=C(C=CC=Cc1ccccc1)c1ccc([N+](=O)[O-])cc1	-16%	/	/	/	/
Cc1cc(-c2nn(-c3ccccc3F)cc2CN2CCN(c3ccccn3)CC2)c(C)s1	-24%	12%	-3%	3%	?
CC(=O)N1CCN(S(=O)(=O)c2cccc(C(=O)OCc3cccc(F)c3)c2)CC1	27%	1%	/	-17%	4%
O=C(NN=Cc1c(O)ccc2ccccc12)c1ccncc1	-5%	/	/	/	/
COc1cccc(CNc2nnnn2C)c1	4%	11%	15%	-25%	2%
Cc1nn(-c2ccccc2)c2c1C(c1ccc(O)c(O)c1)N1C(=N2)C(Nc2ccccc2)=Nc2ccccc21 (centres undefined)	-2%	0%	?	10µM*	10µM*
CC(c1ccccc1)N1C(=O)CC(Sc2ncccc2C(=O)O)C1=O (centres undefined)	-1%	35µM*	5%	2.1µM*	-1%
COc1ccc(N2CCN(Cc3cc(=O)oc4cc(C)c(Cl)cc34)CC2)cc1	4%	-16%	-6%	37%	-5%
Cc1ccc(S(=O)(=O)N2CCCCC2)cc1NC(=O)CCOc1ccccc1	12%	-4%	-5%	?	-24%
CC(Oc1ccccc1)C(=O)OCc1cc(=O)n2nc(C(C)C)sc2n1 (centres undefined)	/	0%	/	/	/
CN1C(=O)/C(=C/c2ccccc2Cl)Sc2ccc(C(=O)NCc3cccnc3)cc21	-10%	7%	/	-43%	?
CCCCCC(=O)N1CCN(CCN=CC2=C(O)CC(c3ccc(OC)cc3)CC2=O)CC1 (centres undefined)	-3%	50µM*	-22%	/	?
Cc1cc(C)c(S(=O)(=O)/N=C2\C=C(NS(=O)(=O)c3ccccc3)C(=O)c3ccccc32)c(C)c1	-16%	-3%	13%	-24%	-24%
OCCC1CN(Cc2cccnc2)CCN1CCc1ccccc1 (centres undefined)	6%	2%	-1%	9.3µM*	-11%
Cc1ccccc1C(=O)Nc1ccnn1C1CCN(CC2CC=CCC2)CC1 (centres undefined)	25%	-1%	5%	15µM*	10%
CCCCn1c2nc3ccccc3nc2c2c(=O)n(CC(C)C)cnc21	-12%	/	/	/	/
c1cc2c3c(cccc3c1)C(N1CCCCC1)=N2	1%	0%	-85%	12µM*	?
SMILES	AMA1-RON2 inh	Sm TGR block	NS1 function inh	Pf growth 96h	Pf growth 48h
O=C(NCc1ccccc1Cl)c1ccc(-n2cnc3cccnc32)cc1	/	-6%	/	/	/
C/C(=N/NS(=O)(=O)c1cccc([N+](=O)[O-])c1)c1ccc2c(c1)OCO2	-16%	-21%	-2%	0.83µM*	21%
Cc1onc(-c2c(Cl)cccc2Cl)c1C(=O)N=S(C)(=O)c1ccccc1 (centres undefined)	-15%	6%	4%	10µM*	?
N#CC1=C(N)Oc2cc(O)ccc2C1c1cccnc1 (centres undefined)	-5%	-13%	/	-9%	6%
CCC1Oc2ccc(C)cc2N(CC(=O)N(Cc2ccc(C)o2)C2CC(C)(C)NC(C)(C)C2)C1=O (centres undefined)	-5%	-20%	-4%	?	?
CC12CN3CC(C)(CN(C1)C3c1ccc(Cl)cc1Cl)C2O (centres undefined)	21%	5%	3%	0%	21%
O=C1NC(=S)N(Cc2ccco2)C(=O)/C1=C\c1cccs1	/	3.5µM*	/	10%	-23%
Cc1cc(C(F)F)n2nc(C(=O)Nc3cccc(Cl)c3C)nc2n1	/	9%	/	/	/
O=C(CSc1nnc(Cn2c(=O)sc3ccccc32)n1-c1ccccc1)Nc1nccs1	-9%	-9%	-57%	4.7µM*	?
CC(C)NS(=O)(=O)c1ccc(CCC(=O)NCc2ccco2)cc1	7%	45µM*	5%	33%	4%
Cc1cccc2sc(N(Cc3cccnc3)C(=O)c3ccco3)nc12	/	12%	/	/	/
Cc1cc2cc(CN(CCCO)S(=O)(=O)c3cccc4nsnc34)c(=O)[nH]c2cc1C	-5%	-8%	-6%	-6%	9.3µM*
Cc1cc(=S)cc(C)n1CCCn1ccnc1	-2%	11µM*	1%	-2%	3%
Cc1ccccc1NC(=O)CSc1nnc(-c2ccco2)c(-c2ccco2)n1	?	3.5µM*	?	0%	?
CC(C)Oc1cccc(C(=O)Nc2ccc(N3CCN(C)CC3)cc2)c1	-20%	40µM*	14%	?	24%
COCCN(Cc1cc2ccc(C)cc2[nH]c1=O)S(=O)(=O)c1ccccc1	-1%	-15%	-19%	?	0%
CC(C)(C)OC(=O)NC(Cc1ccccc1)C(=O)N1CCC(C(=O)NCC(=O)Nc2ccc(F)cc2)CC1 (centres undefined)	12%	-2%	6%	12µM*	?
COc1ccc(-c2ccc3c(c2)c(-c2cccs2)c(-c2cc(OC)cc(OC)c2)n3C)cc1	-1%	0%	/	?	2.6µM*
c1csc(C(c2nnnn2C2CCCC2)N2CCCC3(CCCCC3)C2)c1 (centres undefined)	-4%	-7%	-1%	/	2.1µM*
COc1cccc(Nc2nnc(-c3cc4ccc(O)cc4oc3=O)s2)c1	/	7%	/	/	/
O=c1[nH]c(=S)n(-c2ccccc2)c(O)c1/C=N/N1CCCCC1c1cccnc1 (centres undefined)	23%	?	4%	74%	2%
CN(C)c1ccc(C2/C(=C(/O)c3ccc(Br)cc3)C(=O)C(=O)N2C)cc1 (centres undefined)	?	72%	11%	5.9µM*	/
O=C(/C=C/c1ccco1)NC1CCCC1	5%	4.5µM*	-1%	?	-4%
Cc1ccc(NC(=O)CSc2nnc(Cc3ccccc3)o2)cc1	12%	-1%	/	12µM*	97%
